{"source": "PubChem BioAssay (Tox21)", "note": "Inconclusive results are not listed. Active and inactive are the calls of the source. Calls come from the whole dose curve. Where a SMILES comes first, the peptide text is derived from it. [ ]: non-standard residue; d: D form. pGlu = O=C1CC[C@@H](C(=O)O)N1"}
{"molecular_target": "Retinoic acid receptor RXR-alpha (Homo sapiens) (UniProt P19793)", "sequence (P19793 whole entry, looked up)": "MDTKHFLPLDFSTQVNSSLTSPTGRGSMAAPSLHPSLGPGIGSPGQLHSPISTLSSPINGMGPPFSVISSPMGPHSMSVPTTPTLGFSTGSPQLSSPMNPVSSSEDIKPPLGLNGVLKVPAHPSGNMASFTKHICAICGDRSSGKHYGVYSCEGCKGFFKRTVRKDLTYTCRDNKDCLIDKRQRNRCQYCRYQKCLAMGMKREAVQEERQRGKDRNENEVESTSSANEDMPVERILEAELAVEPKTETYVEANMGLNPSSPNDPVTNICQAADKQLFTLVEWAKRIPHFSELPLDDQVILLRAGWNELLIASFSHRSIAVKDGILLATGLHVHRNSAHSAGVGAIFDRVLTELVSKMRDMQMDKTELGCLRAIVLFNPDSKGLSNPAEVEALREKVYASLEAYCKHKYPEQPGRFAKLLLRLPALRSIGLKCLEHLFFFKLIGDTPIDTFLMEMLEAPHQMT", "experiment": "qHTS assay to identify small molecule agonists of the RXR signaling pathway (AID 1159527); note: % is set by controls: 0 for no effect and ±100 for the full control effect; nearly all actives have a fitted effect of over 35% in size", "settings": "HEK293T RXRa-UAS-bla, beta-lactamase ratio, 16 h; series mostly up to 76.8 µM; activation: at the top concentration", "how_it_was_run": "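Read-out: beta-lactamase FRET ratio (405 nm excitation, 460 and 530 nm emission) after 2 hr substrate loading at room temperature. Cells were RXR-alpha-UAS-bla HEK 293T treated with compounds for 16 hr in 2% charcoal-stripped FBS medium.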"}
{"molecule": "O=C(O)CNC(=O)c1ccccc1", "activation": "5.35% [at 35.3 µM] (inactive)"}
{"molecule": "CC(C)CC(C)(N)C#N", "note": "(stereo not drawn)", "activation": "7.56% (inactive)"}
{"molecule": "CCOC(=O)c1cnc2c(cnn2CC)c1NN=C(C)C", "activation": "-8.86% [at 35.3 µM] (inactive)"}
{"molecule": "COc1ccccc1OCC1CNC(=O)O1", "note": "(stereo not drawn)", "activation": "3.04% [at 35.3 µM] (inactive)"}
{"molecule": "CO/N=C(\\C(=O)N[C@@H]1C(=O)N2C(C(=O)O)=C(CSc3nc(=O)c(O)nn3C)CS[C@H]12)c1csc(N)n1", "activation": "0.488% [at 35.3 µM] (inactive)"}
{"molecule": "O=C1CCCCCCCCCCCCCCO1", "activation": "5.91% (inactive)"}
{"molecule": "CCCc1nn(C)c2c(=O)[nH]c(-c3cc(S(=O)(=O)N4CCN(C)CC4)ccc3OCC)nc12", "activation": "-13.5% [at 35.3 µM] (inactive)"}
{"molecule": "CCCCOC(=O)CCC(C)=O", "activation": "6.85% (inactive)"}
{"molecule": "O=CN(CCO)CCO", "activation": "2.61% (inactive)"}
{"molecule": "C[N+](C)(CCOc1ccccc1)Cc1cccs1", "activation": "-7.25% [at 35.3 µM] (inactive)"}
{"molecule": "CC1=NN(c2cccc(S(=O)(=O)O)c2)C(=O)C1", "activation": "10.2% (inactive)"}
{"molecule": "CCOC(=O)C1=NOC(c2ccccc2)(c2ccccc2)C1", "activation": "-11.7% (inactive)"}
{"molecule": "CCC(=O)OCc1ccccc1", "activation": "10.3% (inactive)"}
{"molecule": "COc1cc(C(=O)OC(COCCC(C)C)CN2CCOCC2)cc(OC)c1OC", "note": "(stereo not drawn)", "activation": "3.25% [at 35.3 µM] (inactive)"}
{"molecule": "CC12CCC(C(=O)C1=O)C2(C)C", "note": "(stereo not drawn)", "activation": "-4.24% (inactive)"}
{"molecule": "NC(N)=NCCN1CCCCCCC1", "activation": "1.89% [at 0.29 µM] (inactive)"}
{"molecule": "Cc1ncc(COP(=O)(O)O)c(C=O)c1O", "activation": "0.991% [at 35.3 µM] (inactive)"}
{"molecule": "CC(=O)Oc1cccc(C)c1", "activation": "4.81% [at 35.3 µM] (inactive)"}
{"molecule": "CN1[C@@H]2CC[C@H]1CC(OC(=O)C(O)c1ccccc1)C2", "note": "(stereo partly drawn)", "activation": "2.11% [at 35.3 µM] (inactive)"}
{"molecule": "CC(N)C12CC3CC(CC(C3)C1)C2", "note": "(stereo not drawn)", "activation": "-11% [at 35.3 µM] (inactive)"}
{"molecule": "CCN(CC#N)c1cccc(C)c1", "activation": "5.44% (inactive)"}
{"molecule": "CC1=NN(c2cc(S(=O)(=O)O)ccc2Cl)C(=O)C1N=Nc1ccccc1", "note": "(stereo not drawn)", "activation": "-13% (inactive)"}
{"molecule": "CC(=O)c1ccccc1[N+](=O)[O-]", "activation": "1.37% (inactive)"}
{"molecule": "C=CCCC(=O)O", "activation": "4.94% (inactive)"}
{"molecule": "O=C(O)CC(C(=O)O)S(=O)(=O)O", "note": "(stereo not drawn)", "activation": "12.5% (inactive)"}
{"molecule": "CC(C)CCCO", "activation": "3.68% (inactive)"}
{"molecule": "CC(COc1ccccc1)NN", "note": "(stereo not drawn)", "activation": "4.83% [at 35.3 µM] (inactive)"}
{"molecule": "Nc1ccn([C@@H]2O[C@H](CO)[C@@H](O)[C@@H]2O)c(=O)n1", "activation": "-15.9% (inactive)"}
{"molecule": "CCNC(=O)[C@@H]1CCCN1C(=O)[C@H](CCCN=C(N)N)NC(=O)[C@H](CC(C)C)NC(=O)CNC(=O)[C@H](Cc1ccc(O)cc1)NC(=O)[C@H](CO)NC(=O)[C@H](Cc1c[nH]c2ccccc12)NC(=O)[C@H](Cc1cnc[nH]1)NC(=O)[C@@H]1CCC(=O)N1", "note": "([pGlu]HWSYGLRP-NHEt)", "activation": "4.44% [at 35.3 µM] (inactive)"}
{"molecule": "CCCCN(CCC(=O)OCC)C(C)=O", "activation": "5.2% (inactive)"}
{"molecule": "CCCn1cc[n+](C)c1C", "activation": "-1.96% (inactive)"}
{"molecule": "Clc1cc(Cl)cc(Cl)c1", "activation": "11.1% (inactive)"}
{"molecule": "CCOC(=O)COc1cc(-n2ncc(C(F)(F)F)c(C)c2=O)c(F)cc1Cl", "activation": "-11.1% (inactive)"}
{"molecule": "CC(C)COC(=O)c1ccc(N)cc1", "activation": "-9.03% [at 35.3 µM] (inactive)"}
{"molecule": "CC(=O)OCC(=O)[C@@]1(O)[C@H](C)C[C@H]2[C@@H]3CCC4=CC(=O)C=C[C@]4(C)[C@@]3(F)[C@@H](O)C[C@@]21C", "activation": "7.93% [at 35.3 µM] (inactive)"}
{"molecule": "O=C(O)CCCC[P+](c1ccccc1)(c1ccccc1)c1ccccc1", "activation": "-7.23% [at 35.3 µM] (inactive)"}
{"molecule": "CC1=CCC(O)(C(C)C)CC1", "note": "(stereo not drawn)", "activation": "4.85% (inactive)"}
{"molecule": "[K+]", "activation": "-1.91% (inactive)"}
